# In PubChem BioAssay (Tox21):
# Inconclusive results are not listed. A number with no mark means an inactive call. Active and inactive are the calls of the source. Calls follow the shape of the full dose curve.
# Assay: p53 small molecule agonists, cell-based qHTS assay with rat liver microsomes: qHTS cell viability counter screen (AID 1963580); also: nearly all actives have a fitted effect of over 45% in size
# Conditions: p53RE-bla HCT-116 + rat microsomes, ATP viability, 16 h; series mostly up to 66 µM; activity change, negative = cytotoxicity: at the top concentration
# Source text: National Center for Advancing Translational Sciences [NCATS]
# Division of Preclinical Innovation [DPI]
# U.S. Environmental Protection Agency [EPA]
# National Institutes of Environmental Health Sciences [NIEHS]
# National Toxicology Program [NTP]
# U.S. Food and Drug Administration [FDA]
# p53, a tumor suppressor protein, is activated following cellular insult, including DNA damage and other cellular stresses. The activation of p53 regulates cell fate by inducing DNA repair, cell cycle arrest, apoptosis, or cellular senescence. The activation of p53, therefore, is a good indicator of DNA damage and other cellular stresses. The CellSensor p53RE-bla HCT-116 cell line contains a stably integrated beta-lactamase reporter gene under control of the p53 response elements. The activation of the reporter gene under culture conditions can be detected by fluorescence intensity. This cell line was used to screen the Tox21 10K compound library in the condition of presence of rat liver microsomes and to identify agonists that activate the p53 signaling pathway after in vitro metabolic activation (Ooka et al., Archive of Toxicology 96:1975-1987, 2022). The cytotoxicity of the Tox21 compound library against the p53 RE-bla HCT-116 cell line was tested in parallel by measuring the intra cellular ATP content in the same wells.
# Tox21 Assay Protocol Summary:
# The p53RE-bla cells were dispensed at 4,000cells/3ul/well in 1536-well black-clear bottom plates. After the assay plates were incubated at 37 C, 5% CO2 incubator for 5 hours, 23 nL of compounds dissolved in DMSO, positive controls or DMSO only was transferred to the assay plate. Following compound addition, 3 uL of rat liver microsomes (Molecular Toxicology, Boone, NC) at final concentration of 0.5 mg/mL and 1uL of B-Nicotinamide adenine dinucleotide 2'-phosphate (NADPH) at final concentration of 0.5 mg/mL were transferred to the assay plate. The plates were incubated at 37 C for 16 hours. 1 uL of LiveBLAzer detection mixture was added to each well and the plates were incubated at room temperature in the dark for 2 h. Fluorescence intensity at 460 and 530 nm emission and 405 nm excitation were measured by an Envision plate reader. For cell viability readout that measures cytotoxicity, 4 ul/well of CellTiter-Glo reagent was added into the assay plates using a Flying Reagent Dispenser. After 30 min incubation at room temperature, the luminescence intensity in the plates was measured using a ViewLux plate reader.
# % is scaled to controls: 0 for no effect and ±100 for the full control effect.
SMILES,"activity change, negative = cytotoxicity",Potency
CCCC(CC)c1ccccc1 (stereo not given),-1.24%,–
CC(COc1ccc(C(C)(C)C)cc1)OS(=O)OCCCl (stereo not given),1.96%,–
CCCCN1C[C@H](O)[C@@H](O)[C@H](O)[C@H]1CO,0.813% [at 30.3 µM],–
Clc1ccc2cc3ccccc3cc2c1,-1.96%,–
CCCC(=O)OC(C)(C)Cc1ccccc1,3.76%,–
CN(C)CC/C=C1\c2ccccc2Sc2ccc(Cl)cc21,-2.43% [at 30.3 µM],–
CCCCOC(=O)CO,-2.23%,–
C[C@]12CCC(=O)C=C1C=C[C@@H]1[C@@H]2CC[C@@]2(C)[C@H]1CC[C@@]21CCC(=O)O1,0.0405% [at 30.3 µM],–
CCN1/C(=C/C=C/c2sc3ccccc3[n+]2CC)Sc2ccccc21,1.97% [at 13.5 µM],–
NCCCN1CCOCC1,-10.9%,–
Cc1nc(N)nc(N)c1-c1ccc(Cl)c(Cl)c1,7.1% [at 30.3 µM],–
Cc1[nH]c(C)c(Cl)c(=O)c1Cl,4.54% [at 13.5 µM],–
CCOCC(C)O (stereo not given),-1.43%,–
FC1(F)C(F)(F)C(F)(F)C2(F)C(F)(F)C(F)(F)C(F)(F)C(F)(F)C2(F)C1(F)F (stereo not given),-9.54% [at 30.3 µM],–
C[C@H](CCC(=O)O)[C@H]1CC[C@H]2[C@@H]3CC[C@@H]4C[C@H](O)CC[C@]4(C)[C@H]3C[C@H](O)[C@]12C,-8.61%,–
CCCC/C=C/C=C\C=O,-17.6%,–
O=C1NC(=O)c2cccc3cccc1c23,-5.13%,–
CCN1CCN(C(=O)N[C@@H](C(=O)N[C@@H]2C(=O)N3C(C(=O)O)=C(CSc4nnnn4C)CS[C@H]23)c2ccc(O)cc2)C(=O)C1=O,3.25% [at 30.3 µM],–
COC(C)(C)OC,1.54%,–
CCN(Cc1cccc(S(=O)(=O)O)c1)c1ccc(C(=C2C=CC(=[N+](CC)Cc3cccc(S(=O)(=O)[O-])c3)C=C2)c2ccccc2)cc1,11.6% [at 30.3 µM],–

SMILES,"activity change, negative = cytotoxicity",Potency
CC(C)(C)c1cc(CCC(=O)OCC(COC(=O)CCc2cc(C(C)(C)C)c(O)c(C(C)(C)C)c2)(COC(=O)CCc2cc(C(C)(C)C)c(O)c(C(C)(C)C)c2)COC(=O)CCc2cc(C(C)(C)C)c(O)c(C(C)(C)C)c2)cc(C(C)(C)C)c1O,-15.4% [at 30.3 µM],–
NC(=O)c1ccccc1C(N)=O,-0.329%,–
CN[C@H]1CC[C@@H](c2ccc(Cl)c(Cl)c2)c2ccccc21,-3.22% [at 30.3 µM],–
CCCC(C)CC (stereo not given),5.86%,–
C=CC(=O)OCCCCCCOC(=O)C=C,–,inactive
CN(C)c1ccc(O)c2c1C[C@H]1C[C@H]3[C@H](N(C)C)C(=O)C(C(N)=O)=C(O)[C@@]3(O)C(=O)C1=C2O,–,inactive
CC(C)(C)CC(C)(C)c1ccc(O)c(Cc2ccc(Cl)cc2Cl)c1,1.27% [at 30.3 µM],–
Nc1cccc2c(N)cccc12,-5.22%,–
C[C@H](CCC(=O)O)[C@H]1CC[C@H]2[C@@H]3CC[C@@H]4C[C@H](O)CC[C@]4(C)[C@H]3CC[C@]12C,–,inactive
C/C=C1\[C@H]2C=C(C)C[C@]1(N)c1ccc(=O)[nH]c1C2,3.12% [at 30.3 µM],–
O=C(c1ccccc1)C1CCCCC1,-0.122%,–
CC(=O)c1ccc2c(c1)Cc1ccccc1-2,5.48%,–
NCc1ccccc1,8.8%,–
NC(=O)c1ccccc1,-2.67%,–
CC(C)N1C(=O)c2ccccc2C1=O,0.225%,–
Cc1cc(C(=C2C=CC(=Nc3ccc(S(=O)(=O)O)cc3S(=O)(=O)O)C=C2)c2ccc(Nc3ccc(S(=O)(=O)O)cc3)cc2)ccc1N,-1.23% [at 30.3 µM],–
CN1CCC(=C2c3ccccc3CCc3cccnc32)CC1,6.39% [at 30.3 µM],–
O=c1cc(O)c(Cl)c[nH]1,3.47% [at 30.3 µM],–
FC(F)(Cl)C(F)(Cl)Cl,3.64%,–
O=CNc1ccccc1,4.02%,–
